Reference: PubChem BioAssay AID651784 (National Center for Advancing Translational Sciences (NCATS), 2012)
Results filed as inconclusive are left out. Active and inactive are the calls of the source. The call rests on the fitted dose curve; in most records, active means well fitted inhibition curve with a large enough effect; inconclusive means small, poorly fitted or top-dose-only effect; inactive means no such curve, though single readings can be large or run the other way.

Experiment: Acumen qHTS Assay for Inhibitors of the mTORC1 Signaling Pathway in MEF (Tsc2-/-, p53-/-) Cells: Hit Validation; further: nearly all actives have a fitted effect of over 65% in size
Details: Acumen imaging; activity change, negative = inhibition: at 37.3 µM (top of the series)
Source text: The mammalian target of rapamycin (mTOR) is an intracellular serine/threonine kinase Aberrant regulation of mTOR signaling plays a causative role in a number of human diseases, including cancer, benign tumors such as lymphangioleiomyomatosis (LAM) and Tuberous Sclerosis Complex (TSC), and metabolic diseases such as diabetes and obesity. This project aims to identify inhibitors of ribosomal protein S6 (rpS6) phosphorylation. The phosphorylation of rpS6 is a key event downstream of mTOR activation. The assay uses a phospho-specific antibody of phospho-rpS6 to detect inhibitors of mTOR activation. Mutations in the Tsc1 and Tsc2 genes are the underlying genetic lesions responsible for TSC, causing constitutive activation of the mTORC1 pathway and leading to profound effects on cell metabolism. Aberrant metabolism in cancer has recently received significant attention as a target to develop therapeutic agents in the treatment of cancer.1 As Tsc2-/- cells have lost the ability to respond to energy and growth factor deprivation, these cells are unable to properly down regulate cellular biosynthetic processes in response to metabolic stress, and are thus extremely sensitive to glucose deprivation-induced death.2 A central goal of this project is to explore the unique cell survival and metabolic properties of cells with Tsc1 or Tsc2 by screening for compounds that selectively target the Tsc2-/- MEFs by screening both Tsc2-/- and WT MEF cell lines. We hope to better understand these aspects of TSC physiology in order to exploit them for therapeutic benefit.
NIH Molecular Libraries Probe Production Centers Network [MLPCN]
NIH Chemical Genomics Center [NCGC]
Assay Submitter (PI): Blenis, John; Harvard University
For quantitative high throughput analysis of mTORC1 signaling, we developed a cell-based assay for immuno-fluorescence based detection of rpS6 phosphorylation on the Acumen Explorer that will be used a platform for the primary small molecule screen. Mouse embryonic fibroblasts (MEFs) are cultured in 1536-well plates using DMEM + 10% FBS. Twenty-four hrs after plating, test compounds (solubilized in DMSO) are delivered and incubated with the cells for 24 hrs at 37 degree Celsius. Following the incubation, media with compound is aspirated and the cells are fixed in 4% paraformaldehyde (PFA) containing PBS + 0.2% TX-100. Next, PFA is aspirated, cells are washed two times with PBS plus 0.2% TX-100 and the cells are blocked for 1 hr at room temperature (blocking buffer: LiCOR Blocking Buffer plus 0.2% TX-100). This is followed by aspiration and staining with Alexa-488 conjugated-phospho-rpS6 Ser235/236 antibody for 2 hours at room temperature (Cell Signaling Technology # 4803, 1:50 dilution in blocking buffer). Cells are washed two times with PBS plus 0.2% TX-100, and stained with 10 uM propidium iodide (PI) for 20-25 minutes for cell number measurement (1:500 dilution of Hoescht staining is also added for IN Cell imaging). The plates are scanned on the Acumen Explorer laser scanning instrument (TTP Labtech) using the 488nm laser for simultaneous excitation of the Alexa-488 and PI. […] Fluorescence emission from the PI stain is selected using a 575-640 nm band pass filter. The normalized phospho-S6 staining is calculated as the ratio of the integrated Alexa 488 intensity divided by the integrated PI intensity for the single concentration rapamycin control (7.5 nM) and DMSO columns. […] Inhibition of the pathway is defined based on the normalized phospho-S6 intensity in rapamycin treated cells. Active cells are defined as those with a normalized phospho-S6 staining above this threshold, and each treatment is reported as the % positive cells in the well, where thresholds are defined by selecting wells with the highest and lowest signal and differentiating between the % non-active and % active populations. In addition to the pathway specific phospho-S6 endpoint, the number of PI stained cells from the Acumen is recorded as a measure of cell viability. […]
Potency means the concentration at half of the fitted maximal effect.

| Compound | Potency | activity change, negative = inhibition [%] |
| --- | --- | --- |
| CCCCOc1ccc(CN2C(=O)C(=O)c3cc(C)ccc32)cc1OC | 0.261 µM (active) |  |
| COc1ccccc1N=c1scc(-c2ccc(S(=O)(=O)N3CCCC3)cc2)n1C | 5.85 µM (active) |  |
| COc1ccc2nc(NC(=O)c3nc(S(=O)(=O)Cc4cccc(C)c4)ncc3Cl)sc2c1 | 2.07 µM (active) |  |
| O=C(c1ccccc1)c1ccc2nc(N3CCN(c4ccc(F)cc4)CC3)c3nncn3c2c1 | 18.5 µM (active) |  |
| CCN(CC)C(=O)c1ccc(NC(=O)CCn2nc(-c3ccc(C)cc3)c3ccccc3c2=O)cc1 |  | -9.62 |
| O=C(NCCc1ccc(Cl)cc1)C(=O)NCC(c1cccs1)S(=O)(=O)c1cccs1 (configuration not stated) |  | -3.28 |
| CN[C@@H]1C[C@@]2(C)O[C@@H]([C@@H]1OC)n1c3ccccc3c3c4c(c5c6ccccc6n2c5c31)C(=O)NC4 | 0.0163 µM (active) |  |
| CCOc1ccc(/C=C/c2nc(C#N)c(NCc3ccccc3)o2)cc1 | 1.04 µM (active) |  |
| COc1ccc(N2CCN(C(=O)C3CCCN(S(=O)(=O)c4ccc5c(c4)CCCN5C(C)=O)C3)CC2)cc1 (configuration not stated) | 16.5 µM (active) |  |
| Cc1ccc(-n2c(/C=C/c3ccc(Br)s3)nc3ccccc3c2=O)cc1C |  | -10.2 |
| COc1ccc(C(=O)Nc2ccc3c(c2)N(C)C(=O)c2ccccc2S3)cc1OC | 10.4 µM (active) |  |
| Cc1ccccc1-c1nc(CN2C(=O)CN=C(c3ccccc3)c3ccccc32)c(C)o1 |  | -13.1 |
| CCOc1ccc(CN(CCc2ccc3c(c2)OCO3)Cc2ccc(C)cc2)cc1 |  | -0.408 |
| NC(N)=NC(=O)c1nc(Cl)c(N)nc1N |  | 57.9 |
| Cc1cccc(N(CC(=O)NCCSc2ccc(Cl)cc2)S(=O)(=O)c2ccccc2)c1C | 13.1 µM (active) |  |
| COc1ccc(S(=O)(=O)NCCc2sc3nc(-c4ccc(C)cc4)nn3c2C)cc1F | 7.36 µM (active) |  |
| Cc1oc(-c2ccc(Cl)cc2)nc1CN1CCC(C(=O)NCCCN2CCN(c3cccc(Cl)c3)CC2)CC1 | 5.85 µM (active) |  |
